# Screening data from PubChem BioAssay.
# ATXN2 expr inh: reduces ATXN2 reporter expression in HEK-293 cells. HEK-293 ATXN2-luciferase reporter, luminescence, 24 h. Potency, µM (doses to about 57 µM), without a hit: at the highest dose activity change, negative = inhibition, hits mostly inhibitors. actives 0.72% (n = 360,000). AID 1745845; note: potency is the fitted concentration of half-maximal effect; % is set by controls: 0 for no effect and ±100 for the full control effect; nearly all actives have a fitted effect of over 55% in size
#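 qHTS (up to 57 uM final) was run with 24 h compound exposure of reporter cells at 37 °C. Each well was multiplexed: SteadyGlo luminescence measured ATXN2-luciferase expression after a fluorogenic Gly-Phe-AFC viability readout (25 uM final).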
# Integrin act MD: activates integrin-mediated alleviation for muscular dystrophy; actives 0.064% (n = 350,000); alpha7betagal myoblasts, beta-gal FDG fluorescence, 48 h; Potency, µM (highest dose often 38.3 µM), inactives show top-dose activation, most hits filed as activators;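 note: potency is the fitted concentration of half-maximal effect; 100% = response of the positive control SU9516; nearly all actives have a fitted effect of over 60% in size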
#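 Alpha7betagal+/- myoblasts (passage 13) were plated 16-24 hr, then exposed to compounds (1:260 dilution of DMSO stock) for 48 hours at 37C. After MPER lysis, β-galactosidase reporter activity was read as FDG fluorescence (ex 480/em 540) after 30 minutes.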
# S2 tox: viability counter-screen for ATXN expression inhibitors. AID 651635. S2 cells (HEK-293 line with an ATXN2-luciferase reporter) viability, CellTiter-Fluor protease fluorescence, 24 h. Potency, µM (series often up to 56.7 µM), actives largely listed as cytotoxic. actives 0.49% (n = 400,000); note: potency is the fitted concentration of half-maximal effect; nearly all actives have a fitted effect of over 40% in size
# D3 antag: blocks the human D3 dopamine receptor; P35462; D3R cells, DiscoveRx beta-arrestin luminescence, antagonist mode; stronger effect = lower value; max response, negative = inhibition, %; actives 2.5% (n = 360,000); AID 652054; in the data active = max response below about -50%; inconclusive = no clear call, values can overlap the other calls; note: % is set by controls: 0 for no effect and ±100 for the full control effect
# Target sequence (P35462 whole entry, looked up): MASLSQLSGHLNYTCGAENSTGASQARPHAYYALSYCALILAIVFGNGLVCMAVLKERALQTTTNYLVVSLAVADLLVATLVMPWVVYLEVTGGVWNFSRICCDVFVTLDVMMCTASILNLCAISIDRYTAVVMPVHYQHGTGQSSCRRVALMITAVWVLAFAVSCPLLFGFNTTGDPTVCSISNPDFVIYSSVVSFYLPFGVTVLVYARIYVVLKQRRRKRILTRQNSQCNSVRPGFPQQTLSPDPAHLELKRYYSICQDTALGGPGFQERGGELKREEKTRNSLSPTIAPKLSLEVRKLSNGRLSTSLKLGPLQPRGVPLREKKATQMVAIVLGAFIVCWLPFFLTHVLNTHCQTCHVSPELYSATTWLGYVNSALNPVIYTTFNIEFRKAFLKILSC
#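 Cells plated overnight at 1500 cells/well, then exposed to library compounds with dopamine controls for 90 minutes at 37 degrees C. DiscoveRx reagent added for 30–60 minutes at room temperature; luminescence read, quantitative HTS format.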
# DRD3 agonist: agonists of human D3 dopamine receptor | P35462 | D3R DiscoveRx beta-arrestin cells, luminescence, 90 min | max activation, % | actives 0.58% (n = 410,000) | AID 652048; in the data active = max activation above about 30%; note: 0% is about no effect
#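 Agonist-mode cell screen: cells plated at 1500/well and incubated overnight at 37 °C, then exposed to library compounds for 90 min at 37 °C. Detection reagent was added for 30–60 min at room temperature, and luminescence was read.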
# IL-1B inflam inh: blocks inflammasome-driven IL-1 beta release; THP-1 LPS/ATP IL-1B secretion, AlphaLISA, 16 h; stronger effect = lower value; activity change, % at 57.5 µM; actives 4.7% (n = 360,000); AID 743279; in the data active = activity change below about -50%; inconclusive = mostly about -30% to -49%; note: % is set by controls: 0 for no effect and ±100 for the full control effect
#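 Secreted IL-1B measured by AlphaLISA bead assay after 16 h compound exposure of THP-1 cells; compounds (final up to 57.5 uM) added 1 h before LPS (250 ng/mL) and ATP (1.25 mM) stimulation; lower signal means less secretion.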
# An asterisk follows results filed as active; i = inactive; ? = inconclusive; · = no result shown; [ ] = another dose, or the depositor's remark. Shown are actives, neighbours in structure and some others; about 7% of the full set was active somewhere. Unless noted, calls come from the whole dose curve; as a rule, active = well fitted curve in the direction sought with a large enough effect; inconclusive = small, poorly fitted or top-dose-only effect, or another doubt; inactive = no such curve, though single readings can be large; an effect the other way counts as inactive or inconclusive.
SMILES,ATXN2 expr inh,Integrin act MD,S2 tox,D3 antag,DRD3 agonist,IL-1B inflam inh
CC(=O)NC(Cc1ccccc1F)C(=O)NC1CCN(S(=O)(=O)c2ccccc2)CC1 (stereo not drawn),-1.4%,-50.5%,i,-13.3,-2.0,-2.5
COC(=O)C1=C(C)NC(C)=C(C(=O)OCC(C)C)C1c1ccccc1[N+](=O)[O-] (stereo not drawn),?,·,?,-8.0,-10.6,-65.0*
CCOC(=O)c1c(C)n(CCNC(C)=O)c2ccc(OC)cc12,6.6%,-4.5%,i,19.1,4.9,10.0
CC1CCN(S(=O)(=O)c2ccc3c(c2)N(CC(=O)NCCc2ccc(Cl)cc2)C(=O)CO3)CC1,?,·,28.2µM*,·,-17.9,·
Cn1c(NC(=O)c2ccc(F)cc2)c(-c2cccs2)c(=O)c2ccccc21,-15.4%,32.8%,i,-3.4,-1.4,-57.8*
Nc1ccc(C=C2C=Cc3ccccc32)cc1,28.0%,-0.1%,i,-16.5,-0.5,-74.4*
CC(C)(C)OC(=O)N1CCC(c2c(C(=O)NCCN3CCC(Cc4ccccc4)CC3)cnn2-c2cccc(Cl)c2)CC1,·,·,·,·,-31.0,·
CCn1c(SCC(=O)OC(C)C)nnc1-c1ccccc1,-9.1%,-6.6%,i,9.2,6.0,-63.9*
O=C(Nc1ccccc1F)c1ccncc1,-4.4%,20.0%,i,?,-0.1,33.4
O=C(CN1CCC(n2nnc3cc(F)ccc32)CC1)NCCc1ccccc1,12.8%,8.2%,i,-27.0,-27.2,7.9
COCCn1c(SCC(=O)Nc2cccnc2Cl)nc2ccccc21,·,29.4%,i,3.2,0.7,-5.7
O=C(CN(c1ccccc1)S(=O)(=O)c1ccccc1[N+](=O)[O-])Nc1ccccc1C(=O)N1CCOCC1,-1.1%,9.3%,i,1.9,2.6,-4.1
Cc1ccc(C(=O)NCC(=O)Nc2ccc3c(c2)CCC3)cc1C,-8.9%,14.7%,i,-13.5,-20.7,79.4
COCCNC(=S)Nc1ccc2nc(N3CCOCC3)cc(C)c2c1,-8.4%,46.0%,i,-1.8,0.4,-4.8
Cc1ccc(C)n1-c1ccc(-c2ccn[nH]2)cc1,12.6%,-32.9%,i,9.0,1.9,-70.5*
Nc1c(C(=O)Nc2ccccc2)sc2nc3c(cc12)CN(Cc1ccccc1)CC3,-2.8%,·,i,·,8.2,·
O=C(Nc1cc(S(=O)(=O)N2CCCCC2)ccc1Cl)c1ccccc1NS(=O)(=O)c1ccc(F)cc1,?,-50.7%,?,0.4,1.5,-21.5
CCOC(=O)c1c(C)n(-c2ccc(C)cc2)c2ccc(OCC(O)CN3CCN(C)CC3)cc12 (stereo not drawn),-20.9%[11.3 µM],-17.0%,i,-12.4,-8.7,-57.6*
CCc1cccc(C)c1NS(=O)(=O)c1cc(-c2cc(C)no2)ccc1C,·,·,·,·,-16.6,·
Cc1cc(C(=O)CSc2nnc(-c3cccnc3)n2-c2ccccc2)c(C)n1CC1CCCO1 (stereo not drawn),39.6%,-18.2%,i,5.1,1.1,-9.3
O=C(Oc1ccc(NC2=C(Cl)C(=O)c3ccccc3C2=O)cc1)c1ccc([N+](=O)[O-])cc1,·,0.0%,?,-2.3,-1.9,3.5
N#C/C(=C(/O)COC(=O)Cc1c[nH]c2ccccc12)c1nc2ccccc2[nH]1,5.9%,2.8%,i,0.0,0.5,13.7
Cc1ccc(Cl)cc1N1CCN(C(c2cccnc2)c2nnnn2C2CCCCC2)CC1 (stereo not drawn),?,44.4%,i,6.2,4.6,-52.6*
CN(Cc1ccc(Br)cc1)CC(O)COc1cccc(Br)c1 (stereo not drawn),-28.4%,-32.1%,i,-16.0,-19.6,-93.2*
CNc1nc(N/N=C/c2ccc([N+](=O)[O-])cc2)nc(Nc2ccccc2)n1,-8.2%,15.5%,i,7.4,-1.4,-16.1
CN(C)c1ccc(NC(=O)CN2CCC(O)(c3ccccc3)CC2)cc1,-6.7%,8.0%,i,-79.0*,-17.4,8.3
Cc1ccc(C)c(NC(=O)CCN2CCN(c3ccccc3F)CC2)c1,·,-14.4%,i,-64.1*,14.9,-4.8
CCN1\C(=C/C=C/C=C/c2sc3ccccc3[n+]2CC)Sc2ccccc21,·,·,?,·,-19.9,·
O=C(c1nsc(Cl)c1Cl)N1CCCCC1,-7.6%,1.0%,i,-9.9,8.1,-8.3
CC(C)N(C(=O)[C@H]1CC(CC(=O)NCCC2=CCCCC2)C(=O)N2CCc3c([nH]c4ccccc34)[C@]12C)C(C)C (stereo partly drawn),?,7.5%,39.8µM*,-5.4,-8.8,?
